Rows were chosen to be rich in hits. Some 9.9% of all compounds tested hit in one or more screens of this group.
SW480 rereplic: induces DNA re-replication in SW480 colon adenocarcinoma cells; SW480 DNA re-replication, Hoechst DNA content imaging, 48 h; Potency, µM (top dose mostly 46.1 µM), for the others: at the highest dose re-replication activation, most hits filed as activators; 340,000 tested, 1.8% active; also: potency is read from the fitted curve at half-maximal effect; % of control where 0% means no effect; nearly all actives have a fitted effect of over 55% in size
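First, 250 cells per well were seeded. Next, compound or vehicle (23 nL) was pinned in, plates sat 48 hr at 37 C. Finally Hoechst was added for 40 min before fluorescence scanning.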
IL-1B inflam inh: inflammasome signaling inhibition, IL-1 beta readout. THP-1 LPS/ATP IL-1B secretion, AlphaLISA, 16 h; stronger effect = lower value. activity change, % at 57.5 µM. 360,000 tested, 4.7% active; in the data active = activity change below about -50%; inconclusive = mostly about -30% to -49%; also: % is scaled to controls: 0 for no effect and ±100 for the full control effect
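Secreted IL-1B measured by AlphaLISA bead assay after 16 h compound exposure of THP-1 cells; compounds (final up to 57.5 uM) added 1 h before LPS (250 ng/mL) and ATP (1.25 mM) stimulation; lower signal means less secretion.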
KB-V1 cytotox: KB-V1 MDR subline cytotoxicity. KB-V1 MDR cells viability, CellTiter-Glo, 72 h. Potency, µM (doses to about 46.1 µM), most hits filed as cytotoxic. 400,000 tested, 3.4% active. AID 1347076; also: potency is read from the fitted curve at half-maximal effect; % is scaled to controls: 0 for no effect and ±100 for the full control effect; nearly all actives have a fitted effect of over 60% in size
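Compound-treated KB-V1 multidrug-resistant cells, 72 h, 37 degrees C; viability by CellTiter-Glo. Fitted qHTS curves give the values.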
MCF10A rereplic: inducers of DNA re-replication in MCF 10A breast cells; MCF 10A DNA re-replication, Hoechst nuclear intensity, 48 h; Potency, µM (highest dose often 46.1 µM), without a hit: at the highest dose activity, positive = re-replication, hits mostly activators; 350,000 tested, 2.9% active; also: potency is read from the fitted curve at half-maximal effect; % of control where 0% means no effect; nearly all actives have a fitted effect of over 50% in size
KB-3-1 cytotox: kills parental KB-3-1 adenocarcinoma cells | Potency, µM (series often up to 46.1 µM), usual class: cytotoxic | 400,000 tested, 1.4% active | KB-3-1 viability, CellTiter-Glo ATP luminescence, 72 h | AID 1347075; also: potency is read from the fitted curve at half-maximal effect; % is scaled to controls: 0 for no effect and ±100 for the full control effect; nearly all actives have a fitted effect of over 60% in size
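KB-3-1 cells, DMEM (no phenol red) + 10% FBS; compound by pin transfer, 72 h, 37 °C. Readout: CellTiter-Glo luminescence after 10 min. Data normalized, curve-fitted.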
The depositor's hits bear a star; i = inactive; ? = inconclusive; nt = not tested or not shown. Unless noted, calls follow the shape of the dose curve; as a rule, active = well fitted curve in the direction sought with a large enough effect; inconclusive = small, poorly fitted or top-dose-only effect, or another doubt; inactive = no such curve, though single readings can be large; an effect the other way counts as inactive or inconclusive.

SMILES	SW480 rereplic	IL-1B inflam inh	KB-V1 cytotox	MCF10A rereplic	KB-3-1 cytotox
CC(C)N(C(C)C)S(=O)(=O)c1ccc(N2CCc3ccccc3C2)nc1	24%	-106*	i	?	i
Cc1n[nH]c(C)c1S(=O)(=O)N1CCC(C(=O)Nc2cccc(F)c2)CC1	20%	33	?	13%	i
COc1ccc(C(=O)Nc2sc(C)c(-c3ccccc3)c2C#N)cc1OC	-10%	-19	?	?	i
CCOc1cc(/C=N\NC(=O)Cc2ccccc2)ccc1OCC(=O)Nc1ccc(C)c(C)c1	-1%	18	?	15µM*	?
Cc1ccccc1NC(=O)CN1C(=O)S/C(=C\c2ccc(-c3cc(C(=O)O)ccc3C)o2)C1=O	9%	-4	?	?	i
COc1ccc(NS(=O)(=O)c2cc(NC(=O)/C=C/c3ccccc3OC)ccc2N2CCCCC2)cc1	-4%	-1	5.2µM*	14%	i
CC1=C(C(=O)N(C(C)C)C(C)C)CC(CC(=O)NC2CCCC2)C(=O)N1Cc1ccc(C(C)(C)C)cc1 (stereo unspecified)	nt	-68*	i	nt	i
COc1ccc(CC(=O)NCCc2ccc(S(N)(=O)=O)cc2)cc1	4%	-6	i	-1%	i
Cc1cc(-c2ccccc2)nc2oc(C(=O)NN)c(N)c12	?	25	i	?	i
Cc1ccc(NC(=O)/C=C\C(=O)O)c([N+](=O)[O-])c1	-7%	5	i	-5%	i
CCCCOC(=O)CSc1nc2c(cc1C#N)C(=O)CC(C)(C)C2	-4%	-15	i	15%	i
CC(=O)N1CCC2(CC1)CC(=O)c1cc(OCC(=O)NCc3ccc(C)cc3)ccc1O2	1%	9	18µM*	17%	i
COC(=O)c1sccc1S(=O)(=O)N(CC(=O)NCc1ccc(F)cc1)c1ccc(Cl)cc1	nt	nt	i	nt	i
Cc1cc(C(=O)O)ccc1-c1ccc(/C=C2\NC(=O)N(Cc3ccccc3Cl)C2=O)o1	?	0	i	2.3µM*	i
O=C(CNCCc1ccc(F)cc1)Nc1cc(F)ccc1F	3%	-25	i	-5%	i
Cc1ccc2nc(SCC(=O)Nc3ccc(C)c([N+](=O)[O-])c3)[nH]c2c1	2%	-8	i	7%	i
COc1ccc(OC)c(CNC(=O)c2nn(-c3ccc(OC)c(Cl)c3)c(=O)c3c2c2ccccc2n3C)c1	nt	nt	i	nt	i
CC1=CC(=C2C(=O)c3ccccc3C2=O)C=C(C)N1Cc1ccco1	0%	-62*	i	9%	i
Cc1ccc2c(/C=C/c3ccc(N(C)C)cc3)ccnc2c1	nt	nt	?	nt	i
Cc1csc(SCCn2c(N3CCN(c4ccccc4)CC3)nc3c2c(=O)[nH]c(=O)n3C)n1	-5%	-4	21µM*	?	i
COc1ccccc1-c1cc(C(F)(F)F)nc(S(=O)(=O)CCCC(=O)Nc2cc(C)on2)n1	16µM*	-102*	?	21µM*	?
CN(C)c1ccc(/C=C/c2cc(Cl)nc3ccccc23)cc1	nt	nt	13µM*	nt	?
CCOC(=O)C1CCC(=O)N1Cc1c[nH]c2ccccc12 (stereo unspecified)	nt	7	i	nt	i
CC(C)c1csc(CN2CCN(Cc3ccc(F)cc3)C(CCO)C2)n1 (stereo unspecified)	11%	0	?	20%	?
CN(CC(=O)Nc1ccccc1Cl)C(=O)CN1C(=O)C2CC=CCC2C1=O (stereo unspecified)	16%	-4	i	1%	i
SMILES	SW480 rereplic	IL-1B inflam inh	KB-V1 cytotox	MCF10A rereplic	KB-3-1 cytotox
Nc1ccc(-c2cnc[nH]2)cc1[N+](=O)[O-]	-7%	-8	i	-3%	i
CCOC(=O)CNC(=O)N1[C@H](c2cccs2)[C@@H](C)C(=O)[C@@H](C)[C@@H]1c1cccs1	nt	nt	i	nt	i
CNS(=O)(=O)/C=C/c1ccccc1	1%	-12	i	0%	i
CC1=C(C(=O)OCc2ccc3c(c2)OCO3)C(c2ccc(F)cc2)NC(=O)N1 (stereo unspecified)	-1%	-6	8.2µM*	2%	15µM*
O=C1N=C(N2CCN(c3ccccc3)CC2)S/C1=C/c1cccs1	-4%	-58*	?	1%	i
COc1ccc(/C=N/NC(=O)CCC(=O)Nc2ccc(Br)cc2)c(OC)c1	6%	-75*	i	?	i
CCNC(=O)c1cc2c(c(-c3cccc(-c4cccc(C(=O)N(C)C)c4)c3)n1)[C@H](CCO)N(S(=O)C(C)(C)C)C2 (stereo partly specified)	nt	0	i	nt	i
